Experimental data from PubChem BioAssay AID743402 (Broad Institute, 2014).
In all, about 1,200 compounds went through this assay and about 140 (12%) were called active.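 Rule for the calls: active = fitted curve falls past -35% activity change at a dose under twice the top valid dose, in every replicate test; inconclusive = replicate tests disagree on the call; inactive = the rest, including activity in the opposite direction.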 These entries were drawn from the full list.

Assay: CFTR-F508del correctors, dose response, FRT cells, YFP quenching, cherry-pick (AID 743402);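 note: compounds act as correctors raising surface CFTR-F508del before acute activation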
Details: FRT CFTR-F508del YFP iodide quenching, 24 h, channel opened with forskolin and a potentiator; series mostly up to 26 µM; activity change, negative = more quenching (active): at the top concentration

Activity change, negative = more quenching (active), inactive:
O=C1c2ccccc2C(=O)c2c1cccc2N(CCO)CCO -5.56%, COc1ccc(S(=O)(=O)NCc2ccccn2)cc1NC(=O)c1ccccc1F -10.7%, COc1cccc(N2CCN(C(=O)c3ccc(CS(=O)c4ccc(C)cc4)o3)CC2)c1 (centres undefined) -9.58%, O=C(NCCOc1ccccc1)c1cc([N+](=O)[O-])ccc1N1CCOCC1 9.38%, COc1ccc(OC)c(-c2cnc(OC(C)(C)C)nc2OC(C)(C)C)c1 3.12%, COc1ccc([C@H]2CC(=O)C=C(c3c(OC)cccc3OC)C2)cc1 0%, CC(C)C[C@H]1CN([C@@H](CC(C)C)CN2CCC[C@@H]2CN2C(=S)NC[C@@H]2Cc2ccc(O)cc2)C(=S)N1CCc1ccccc1 15.6%, CCOC(=O)c1c(C)[nH]c(C(=O)N/N=C\c2ccccc2O)c1C -6.25%, N#CC1=C(N)Oc2cc(N)ccc2C1c1cccc(F)c1 (centres undefined) 6.67%, COc1ccccc1C#Cc1ccc2c(c1)O[C@@H](CN(C)Cc1cccnc1)[C@H](C)CN([C@H](C)CO)S2(=O)=O 1.85%, COc1ccc([C@H]2C[C@H](O)[C@@H](n3cc(-c4ccc(F)cc4)nn3)CN2Cc2cccs2)cc1 0%, COc1cc(C(=O)Nc2ccccc2C(=O)Nc2ccccn2)cc(OC)c1OC 19.4%, COc1cccc(S(=O)(=O)N(C)C[C@@H]2Oc3cc(C4=CCCC4)ccc3S(=O)(=O)N([C@H](C)CO)C[C@H]2C)c1 -3.33%, CCCCNC(=O)CSc1nc2ccc(C)cc2[nH]1 16.2%, COc1cc(/C=C(\C#N)c2nc3ccccc3[nH]2)cc(OC)c1O 1.72%, O=C(NCCN1C(=O)S/C(=C\c2ccc(OC(F)F)cc2)C1=O)c1cnccn1 3.33%, CC(=O)Nc1cccc(-c2ccnc3c2CC(C)(C(=O)Nc2ccc4c(c2)OCO4)O3)c1 (centres undefined) 16.7%, O=C(NN=C1CCCC1)c1[nH]c2ccc(Cl)cc2c1-c1ccccc1 16.7%, COc1cc(OC)c2c(-c3cccc(-c4sccc4C(C)=O)c3)cc(=O)oc2c1 -3.12%, CC(C)Oc1ncnc2c1[nH]c1ccccc12 6.67%, O=c1[nH]c(/C=C/c2ccccc2F)nc2ccccc12 9.58%, Cc1cccc(N2CCN(C(=O)c3ccc4[nH]c(C)c(C)c4c3)CC2)c1C -6.67%, O=C1C=CCC(/C=C/c2ccccc2)O1 (centres undefined) 16.7%, COc1ccc2c3c([nH]c2c1)[C@@H](CO)N(C(=O)C1CCOCC1)CC31CCN(Cc2cccc(F)c2)CC1 -9.58%, CN(Cc1ccccc1)S(=O)(=O)c1ccc(NC(=S)NC(=O)C2CCCC2)cc1 -3.33%, COc1ccc(NC(=O)c2nc(C)c(C3(C)CC(c4cccnc4)=NO3)s2)cc1 (centres undefined) -3.33%, COc1ccc(C(=O)OCC(=O)N2C(C)CCCC2C)cc1S(=O)(=O)N1CCOCC1 (centres undefined) 14.8%, Cc1ccc(/C=N/NC(=O)c2ccc3ccccc3c2)s1 0%, COc1ccc(C2=Nn3c(nnc3-c3ccccc3F)SC2)cc1OC1CCOC1 (centres undefined) -10%, O=C(N/N=C/c1c(O)ccc2ccccc12)c1ccc(CO)nc1 -6.25%, C[C@H](CO)N1C[C@H](C)[C@@H](CN(C)Cc2ccc(Cl)c(Cl)c2)Oc2ccc(NC(=O)Nc3ccc(C(F)(F)F)cc3)cc2CC1=O 10.2% [at 23.5 µM], Cc1cc(NCc2ccccn2)n2nc(C)c(-c3ccccc3)c2n1 13.1%, COc1ccc(OC)c(/C(C)=N\NC(=O)c2cc3cc(Cl)ccc3n2C)c1 0%, COc1ccc(CCNc2c3ccccc3nc3ccccc23)cc1OC -2.92%, CCOC(=O)c1sc(Nc2nc(C)cc(C)n2)nc1C -11.1%, COc1ccc(C)cc1Nc1c2c(nc3ccccc13)CCC2 29.2%, O=S(=O)(Cc1ccc(Cl)cc1Cl)c1ccc(Cl)cc1 -22.5%, Cc1onc(-c2ccccc2Cl)c1C(=O)N1CCN(c2cccc(Cl)c2)CC1 10%, CCN(Cc1ccccc1)c1ccc(/C=N/N=C(N)N)cc1 13.1%, Cc1nn2cc(-c3cccc(Cl)c3)cnc2c1Br 9.58%, N#C[C@H]1[C@H](c2ccc(C3=CCCCC3)cc2)[C@@H](CO)N1C(=O)NC1CCCCC1 -3.57%, CCc1ccc(OCc2n[nH]c(=S)n2C(C)CCCC(C)C)cc1 (centres undefined) 6.46%, CCOc1ccc2[nH]c(C(=O)N/N=C/c3ccc(OC)cc3)cc2c1 -10%, C/C(=N\NC(=O)c1cc(-c2cccs2)nc2ccccc12)c1ccccn1 16%, O=C(N/N=C/c1cccs1)c1cc(C2CC2)nc2ccccc12 13.3%, CCOC(=O)c1cc2c(=Cc3ccc(N(C)C)cc3)c3ccccc3n2[n+]1C 1.61%, O=C1c2ccccc2C(=O)c2c1cccc2N1CCCC1 0%, Cc1ccc(S(=O)(=O)N2CCCCC2CCNC(=O)C(=O)NCc2ccccc2)cc1 (centres undefined) 27%, COc1ccc(NC(=O)Nc2ccc3c(c2)C(=O)N([C@H](C)CO)C[C@@H](C)[C@H](CN(C)Cc2ccc(C(F)(F)F)cc2)OCCCC[C@H](C)O3)cc1 6.25%, COc1ccc(COc2cc(-c3cccc(OC)c3)nc3ccc(NC(=O)c4ccc(OC)cc4)cc23)cc1 -3.33%, CCCCN1C(=O)CC(C(=O)OCC)=C1C -6.97%, CC1(C(=O)NCc2cccs2)Cc2c(-c3ccc4c(c3)OCO4)ccnc2O1 (centres undefined) 0%, CC1=NN(c2ccccc2)C(=O)C1N=Nc1cccc(O)c1 (centres undefined) 0%, O=C1CC(c2ccccc2)CC2=C1C=Nc1ccccc1N2 (centres undefined) 18.8%, CCc1c(C)nc2ncnn2c1NCCc1ccc(OC)cc1 0%, COc1ccc(CCNc2ncnc3c2oc2ccccc23)cc1OC -3.57%, O=C1CN(S(=O)(=O)Cc2ccccc2)C[C@@H]2[C@@H](c3ccc(C#Cc4cccc(F)c4)cc3)[C@H](CO)N12 -3.57%, Cc1ccc2nc(-c3ccc4c(c3)OCCO4)cn2c1 -13.3%, CCCCNC(=O)C(=O)Nc1ccc2c(c1)N(S(=O)(=O)c1cccs1)CCC2 6.25%, COc1cccc(/C=N/NC(=O)C(=O)Nc2ccccc2OC(F)(F)C(F)F)c1O 8.28%, Cc1ccc(-c2nn(-c3ccccc3)cc2C(=O)N2CCN(c3ccccn3)CC2)cc1 16.2%, COc1ccc(S(=O)(=O)N(C(=O)C(C)C)c2ccc3oc(=O)sc3c2)cc1 12.9%, COc1nc(-c2ccccc2)cc(-c2ccc3c(c2)OCO3)c1C#N 0%, C/C(=N\NC(=O)c1c(Cl)c(C)nn1C)c1ccc(NC(=O)C2CCC2)cc1 7.96%, COc1ccc2c(c1)sc(N)[n+]2Cc1cc(C)cc2cccnc12 13.3%, CCN(CC)c1ccc(/C=N/NC(=O)c2ccco2)c(O)c1 10.7%, Cc1cc(N/N=C/c2ccccc2O)c2ccccc2n1 13.1%, Cc1ccccc1-c1nc(CS(=O)(=O)CC(=O)NCc2ccccc2)c(C)o1 8.28%, Cc1ccc(-c2ccc3c(c2)O[C@H](CN(C)Cc2ccccn2)[C@@H](C)CN([C@H](C)CO)S3(=O)=O)cc1 -7.14%, COc1ccc(S(=O)(=O)Nc2ccc3c(c2)C(=O)N([C@H](C)CO)C[C@@H](C)[C@@H](CN(C)Cc2ccc(Cl)c(Cl)c2)O3)cc1 3.12%, c1coc(-c2nc3ccccc3s2)c1 9.38%, Clc1ccc2c(c1)-c1ccccc1C1=NCCN12 -1.51%, Cc1ccc(N(C)S(=O)(=O)c2ccc(-c3cnc(C4CC4)o3)cc2)cc1 6.67%, Cc1ccnc2c1ccc1cccnc12 13.1%, Cc1ccc(COc2ccccc2-c2cc(C(=O)N/N=C/c3cccnc3)[nH]n2)cc1 22.5%, CC(C)(C)c1cc(C(=O)NN)n(Cc2ccc(Cl)cc2Cl)n1 6.67%, COc1ccccc1Nc1c2c(nc3ccccc13)CCC2 35.6%, CC(=NNC(=S)N1CC2CCC(CC2)C1)c1cnccn1 23.3%, COc1cc(NC(=O)N2CCNC2=O)cc(C(=O)Nc2cccc(C(F)(F)F)c2)c1 -3.33%, COc1ccc(-c2ccc3oc(-c4ccc(OC)cc4)c(C#CCO)c3c2)cc1 1.61%, COCCCN=C1NN=C(c2cc(C)n(Cc3ccco3)c2C)CS1 7.42%, CC(=O)N1CCc2c(sc(NC(=O)c3ccc4c(c3)OCCO4)c2C#N)C1 4.95%, O=C(c1cccc(S(=O)(=O)N2CCN(c3ccc(F)cc3)CC2)c1)N1CCCC(C(F)(F)F)C1 (centres undefined) 6.67%, COc1ccccc1C(=O)NC(=S)/C=C1/N(C)c2ccccc2C1(C)C -3.33%, COc1cc2c(C#CCCO)c(-c3ccsc3)oc(=O)c2cc1OC -16%, CC(=O)NC(c1ccc(C(C)C)cc1)c1ccc2cccnc2c1O (centres undefined) 13.9%, O=C(Nc1cccc(C2=NCCN2)c1)Nc1cccc(C2=NCCN2)c1 0%, Cc1ccc2c(c1)CCCN2C(=O)CCc1nc2ccccc2c(=O)[nH]1 -6.67%, COc1ccc2cc(CN(CC3CCCO3)C(=S)Nc3ccccc3)c(=O)[nH]c2c1 (centres undefined) 12.9%, COc1ccc(Nc2nc3cc(-c4sccc4C)sc3c(=O)n2C)cc1OC -35.7%, Cc1ccc2cc(CN(CC3CCCO3)C(=S)Nc3ccccc3)c(=O)[nH]c2c1C (centres undefined) 0%, CCOC(=O)N1CCC(NC(=O)c2ccc3c(c2)N=C(C)c2c(C)ccc(C)c2S3)CC1 3.12%, O=C(Nc1ccc(Br)cn1)c1cccc2ccccc12 -20%, Cc1cc2c(cc1S(=O)(=O)Nc1ccc(F)cc1)n(C)c(=O)c(=O)n2C -0.721%, CC(=O)Nc1ccc(S(=O)(=O)NC2=C(N3CCN(Cc4ccccc4)CC3)C(=O)c3ccccc3C2=O)cc1 19.4%, N#Cc1c(-c2ccc(F)cc2)c(-c2ccc(F)cc2)nn(CCO)c1=O 20%, C[C@@H]1CN([C@H](C)CO)C(=O)c2cc(NS(=O)(=O)c3ccc(Cl)cc3)ccc2O[C@@H]1CN(C)Cc1ccc(-c2ccccc2)cc1 20%, COc1ccc2c3c([nH]c2c1)[C@H](CO)N(C(=O)C1CCOCC1)CC31CCN(Cc2cccc(F)c2)CC1 -6.46%, Cc1cc(C(=O)N/N=C/c2ccc(N(C)C)cc2)c2ccccc2n1 0%
